From the supplement of paper PMC5499739
In all, about 16,000 sequences were measured (“Z-score”: median about -0.37, highest 2% from about 3.1 on). The entries come from a sample that favours the highest values as a whole.

System: RBM10 RRM1-ZnF-RRM2 (GST-tagged construct)
Assay: RNAcompete 7-mer binding Z-score; higher = stronger binding preference
In short: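 In 1 ml Hepes pH 7.8 buffer with KCl, NaCl, glycerol, DTT, BSA and glutathione Sepharose beads, GST-tagged RBM10 constructs (20 pmol) were incubated for 30 min at 4°C with 1.5 nmol of a designed pool of 241 399 RNAs up to 41 nt. Four 2-min washes at 4°C followed, and bound RNA was detected by microarray hybridisation. Heptamer motif enrichment was expressed as a one-sided Z-score across probes containing each motif.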

| Sequence | RNAcompete 7-mer binding Z-score |
| --- | --- |
| UCUGUGG | 0.199 |
| AUCUCGC | -0.894 |
| CUAGGGG | 1.97 |
| AAGGUGG | 4.32 |
| AGGGGGG | 2.05 |
| GCUUUAA | -0.726 |
| GGCAACU | 0.0532 |
| UGAGGCA | 1.31 |
| ACAAUCU | -0.795 |
| GCAGGAU | 1.22 |
| GGACAGG | 3.23 |
| GAGGGAC | 2.02 |
| UGGGUAA | 2.38 |
| CGGUAAG | 1.52 |
| GGGAUGC | 2.65 |
| GAGUAGU | 0.68 |
| ACUUCUU | -0.952 |
| ACUUUGG | -0.351 |
| AGGGUUU | 2.4 |
| CAGGGAG | 3.08 |
| CCGGGGG | 1.4 |
| GGGGUGU | 3.53 |
| AAGGCAA | 1.95 |
| UGAGGUA | 1.87 |
| CUCGGGA | 0.228 |

| Sequence | RNAcompete 7-mer binding Z-score |
| --- | --- |
| CGGAAAA | 0.854 |
| AAGGGCU | 1.39 |
| CAGUACA | -0.0816 |
| GUGGGUU | 2.54 |
| GGCCGCC | -0.683 |
| CCGGGUG | 1.62 |
| CAAGGAA | 1.77 |
| UUUGUCC | -0.85 |
| GAGAUGU | 0.392 |
| UCGGGAA | 1.4 |
| AGCGGGC | 1.57 |
| GUUCUCU | -0.788 |
| GGGUACA | 3.39 |
| UUUGAGU | -0.213 |
| UAAGGGU | 3.54 |
| CGUCACU | -0.515 |
| CAGGUGA | 1.54 |
| UGAUGGU | 1.26 |
| GGCUUGU | -0.318 |
| AGAAUGA | 0.275 |
| GGUGUGU | 1.42 |
| GAGAUGG | 4 |
| AGGGACG | 2.37 |
| UGUGGAG | 2.47 |
| UGAUUAA | -0.118 |

| Sequence | RNAcompete 7-mer binding Z-score |
| --- | --- |
| UGGGUUA | 2.83 |
| UGCGACG | 0.13 |
| AAGGUAU | 2.03 |
| UAAAGCC | -0.661 |
| AAUAGGA | 1.57 |
| GUGGAAC | 1.73 |
| UUACAUU | -0.686 |
| AAUGGAG | 3.01 |
| CUCGCGU | -0.635 |
| AGGAGGU | 2.71 |
| GUAAGGG | 3.65 |
| GUCCGUA | -0.471 |
| CGCGGGG | 2.32 |
| UAAUACA | -0.391 |
| AGCAAGU | -0.0343 |
| AUGUAGA | 0.243 |
| UGGGUGA | 3.5 |
| AGGGUGG | 3.88 |
| UCAAUUC | -0.752 |
| AAGGGAA | 4.17 |
| AAGGAGG | 4.62 |
| AACGGAA | 1.91 |
| AAAGCCU | -0.734 |
| GGGACCA | 1.9 |
| GGAAGGA | 4.61 |

| Sequence | RNAcompete 7-mer binding Z-score |
| --- | --- |
| GGGUGUA | 3.09 |
| UGGAGGU | 3.02 |
| AGGUAGC | 0.862 |
| UGGGAUA | 2.85 |
| GGAUGGC | 2.46 |
| AGAAGGC | 1.17 |
| CCACGAA | -0.544 |
| AAUCGCU | -0.825 |
| UUGAGGC | 0.341 |
| CAAGGGU | 2.85 |
| UAGGGGU | 3.84 |
| UGCACAU | -0.362 |
| UGCGGGA | 1.7 |
| GUCAGGG | 1.81 |
| CGGUGGU | 1.62 |
| CGGUAGU | 0.37 |
| CGGUUAG | 0.691 |
| GACCCCC | -0.551 |
| UCGUGGG | 2.23 |
| GUCUAUA | -0.479 |
| CGUGCGA | -0.209 |
| UACACAU | -0.5 |
| GAUAUAG | 0.734 |
| ACGUAUA | -0.198 |
| AUAGUGG | 1.69 |

| Sequence | RNAcompete 7-mer binding Z-score |
| --- | --- |
| AUGGUGC | 0.789 |
| AGGUAGG | 3.72 |
| UUCCAGA | -0.519 |
| UGGGGAA | 3.58 |
| AGCAGAA | 0.701 |
| UGAGGGA | 4.05 |
| CGGAGGG | 2.92 |
| CGGUAGG | 2.15 |
| GGGAGCG | 3.23 |
| CGGUUGG | 1.91 |
| GUGGGAA | 3.49 |
| CUGCUCU | -0.923 |
| UGGGGAC | 2.28 |
| GGGGAGU | 2.86 |
| AAUUGGG | 2.6 |
| GGAUGGA | 3.36 |
| GAGGGUG | 3.5 |
| CUGUGGG | 1.63 |
| GCGGCUA | 0.21 |
| AAAGGGA | 4.13 |
| AACAGUG | 0.654 |
| ACAAUCG | -0.173 |
| UGGAGUG | 2.72 |
| UAGAAGA | 0.348 |
| GGGGUAG | 4.58 |

| Sequence | RNAcompete 7-mer binding Z-score |
| --- | --- |
| AAGAAGG | 3.81 |
| GAAUCUG | -0.632 |
| UGUGACC | -0.176 |
| UCUUCGG | -0.657 |
| GGUAGGC | 2.65 |
| GAUAUGG | 3.32 |
| GCGGAGG | 3.25 |
| GGUGAGA | 2.68 |
| AGAUGGA | 2.92 |
| CGAAUGG | 1.4 |
| GGGAGGU | 3.39 |
| ACGGGGG | 3.19 |
| AUCUACU | -0.806 |
| UUGUGGG | 2.44 |
| GUCUCCU | -0.694 |
| GAGUCCU | -0.453 |
| GGAUGGU | 3.73 |
| UUCCGGG | 0.341 |
| CCAGGGG | 1.43 |
| UGGUGUG | 2.21 |
| GGAGCGG | 4.19 |
| GCGGGGC | 2.5 |
| CGAUAUC | -0.5 |
| AAUGGCG | 2.02 |
| UCAAGCU | -0.621 |

| Sequence | RNAcompete 7-mer binding Z-score |
| --- | --- |
| GGGGUGA | 3.52 |
| GGACCGU | 0.0532 |
| CGUUGGA | 0.548 |
| AAACUUU | -0.752 |
| AAAGCAA | 0.563 |
| GUAAGGC | 2.12 |
| GCCUACC | -0.726 |
| GGUAUGU | 1.33 |
| CCGAUCU | -0.938 |
| AUCGGUG | 0.691 |
| UCGGGGA | 1.7 |
| GUGUGGA | 2.7 |
| UGGUAGA | 1.89 |
| GAGGGUC | 1.39 |
| UCGCGUU | -0.602 |
| GAUCGCU | -0.697 |
| CCAAGGG | 1.05 |
| GACUUCA | -0.672 |
| GGGGGUC | 2.06 |
| GGUUUGU | 0.811 |
| CCGUAUC | -0.876 |
| GGGAAUA | 3.15 |
| CUUUCCG | -0.777 |
| UAGCGAG | 0.694 |
| GAAGUGU | 1.09 |

| Sequence | RNAcompete 7-mer binding Z-score |
| --- | --- |
| AACCUAA | -0.734 |
| GCGGGAG | 2.64 |
| CGGGUGC | 1.94 |
| GAGGUGU | 2.31 |
| CGUGAGG | 1.73 |
| UGAUCCA | -0.515 |
| CGUGGGC | 2.21 |
| CGAGGCU | 0.217 |
| CACCAUC | -0.734 |
| GGAGGAA | 3.08 |
| CGAAGGG | 2.68 |
| GGCCAUG | 0.181 |
| GUAGGAG | 3.78 |
| CUGAAGG | 0.902 |
| GAGGGUU | 2.88 |
| GGGUGAC | 2.92 |
| UGAUUCC | -0.668 |
| GCGUGAG | 1.01 |
| GGGUAAA | 3.9 |
| AAGGUGC | 2.55 |
| CGAGGUU | 0.727 |
| CAUUCUC | -0.857 |
| GUAGGGU | 4.48 |
| CUAGGGU | 2 |
| GUGGGGU | 4.45 |

| Sequence | RNAcompete 7-mer binding Z-score |
| --- | --- |
| GAUUGCC | -0.672 |
| GCGGGUA | 2.5 |
| UCCCGUU | -0.799 |
| UUGUCAA | -0.741 |
| CGGAUGG | 1.87 |
| UGAGCCC | -0.435 |
| GGGCGAG | 3.88 |
| AGUGGGA | 4.3 |
| CACAAGA | -0.391 |
| AGCGGGU | 3.01 |
| CCGUUAA | -0.77 |
| GGCGAGC | 1.87 |
| AGGGAGU | 3.13 |
| CGAGGGU | 3.55 |
| UGUAGAU | 0.235 |
| ACGGGGA | 2.84 |
| AAAGCUC | -0.53 |
| UGAUUGA | 0.00216 |
| GAACGGG | 4.29 |
| AGAACAU | -0.398 |
